From the supplement of paper PMC11732987, “Enantioselective OTUD7B fragment discovery through chemoproteomics screening and high-throughput optimisation” (Communications Chemistry, 2025)

Experiments:
Test in all cases: log2 ratio of Biotin-Ahx-Ub-VS probe labelling (fragment/DMSO); higher = less target engagement (more negative = stronger competition), active = hit call of the paper (q ≤ 0.05, log2 ratio ≤ -1)
Details in all cases: compound concentration: 200 uM; treatment time: 3 h
USP19 = target: T1, USP19 (UniProt O94966)
T1 sequence (whole entry): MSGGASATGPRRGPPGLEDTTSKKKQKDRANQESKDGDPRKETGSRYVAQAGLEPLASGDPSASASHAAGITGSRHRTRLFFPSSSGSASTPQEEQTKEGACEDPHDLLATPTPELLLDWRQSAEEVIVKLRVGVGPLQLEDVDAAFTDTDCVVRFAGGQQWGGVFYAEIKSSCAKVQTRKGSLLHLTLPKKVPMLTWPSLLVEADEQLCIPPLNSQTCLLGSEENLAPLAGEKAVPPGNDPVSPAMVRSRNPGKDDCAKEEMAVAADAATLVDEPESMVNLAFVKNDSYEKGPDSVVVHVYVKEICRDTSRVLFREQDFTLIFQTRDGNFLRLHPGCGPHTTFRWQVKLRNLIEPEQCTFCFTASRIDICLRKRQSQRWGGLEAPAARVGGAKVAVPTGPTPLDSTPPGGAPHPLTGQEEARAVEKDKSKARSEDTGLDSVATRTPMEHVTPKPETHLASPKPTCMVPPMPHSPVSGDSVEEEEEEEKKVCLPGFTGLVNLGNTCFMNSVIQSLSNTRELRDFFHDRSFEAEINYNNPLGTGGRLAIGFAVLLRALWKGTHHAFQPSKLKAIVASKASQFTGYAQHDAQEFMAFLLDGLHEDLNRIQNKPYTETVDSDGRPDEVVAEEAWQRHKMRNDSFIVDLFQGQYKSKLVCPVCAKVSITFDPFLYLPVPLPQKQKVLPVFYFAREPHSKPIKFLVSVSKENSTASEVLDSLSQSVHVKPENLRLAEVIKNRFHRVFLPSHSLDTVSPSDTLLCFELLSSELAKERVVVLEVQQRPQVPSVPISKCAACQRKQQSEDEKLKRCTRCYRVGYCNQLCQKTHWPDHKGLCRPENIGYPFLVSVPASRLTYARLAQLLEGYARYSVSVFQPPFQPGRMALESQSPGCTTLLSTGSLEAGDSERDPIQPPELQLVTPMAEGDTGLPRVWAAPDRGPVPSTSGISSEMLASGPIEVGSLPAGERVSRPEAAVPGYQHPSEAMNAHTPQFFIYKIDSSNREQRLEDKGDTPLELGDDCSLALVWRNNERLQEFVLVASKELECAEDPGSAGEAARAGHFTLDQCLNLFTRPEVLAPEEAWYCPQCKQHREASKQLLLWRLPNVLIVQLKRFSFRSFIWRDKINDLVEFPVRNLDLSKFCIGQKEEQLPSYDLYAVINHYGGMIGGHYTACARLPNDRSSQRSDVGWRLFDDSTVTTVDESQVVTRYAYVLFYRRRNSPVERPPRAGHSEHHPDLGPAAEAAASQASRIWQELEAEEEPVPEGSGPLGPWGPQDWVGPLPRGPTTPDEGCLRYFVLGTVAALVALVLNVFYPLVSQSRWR
Method in brief: (§1)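 Average log2 ratios of fragment over vehicle were obtained by unpaired t-test from global-median-normalised Spectronaut label-free quantities. Proteins with ≥2 unique peptides were included. HEK293T lysate (495 µg per sample) was treated in triplicate with fragment at 200 µM or vehicle for 3 h, then with Biotin-Ahx-Ub-VS at 0.5 µM final for 1 h, and labelled DUBs were NeutrAvidin-enriched and run by diaPASEF LC-MS/MS.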

USP22 = target: T2, USP22 (UniProt Q9UPT9)
T2 sequence (whole entry): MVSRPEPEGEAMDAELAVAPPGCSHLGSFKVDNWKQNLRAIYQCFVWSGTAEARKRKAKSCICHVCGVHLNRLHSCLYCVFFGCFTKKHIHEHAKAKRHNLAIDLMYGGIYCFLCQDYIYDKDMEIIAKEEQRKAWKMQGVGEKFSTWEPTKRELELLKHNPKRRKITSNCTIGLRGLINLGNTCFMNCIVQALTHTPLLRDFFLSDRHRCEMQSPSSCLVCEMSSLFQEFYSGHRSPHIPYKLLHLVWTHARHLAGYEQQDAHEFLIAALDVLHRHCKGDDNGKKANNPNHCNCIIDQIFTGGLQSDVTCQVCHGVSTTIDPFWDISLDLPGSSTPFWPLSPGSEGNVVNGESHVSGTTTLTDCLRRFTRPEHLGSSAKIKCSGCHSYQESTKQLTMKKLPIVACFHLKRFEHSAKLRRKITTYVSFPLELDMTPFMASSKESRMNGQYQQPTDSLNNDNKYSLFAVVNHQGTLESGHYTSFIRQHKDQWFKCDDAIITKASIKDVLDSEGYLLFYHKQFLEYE
Method in brief: as §1

USP24 = USP24 (UniProt Q9UPU5)
USP24, sequence (Q9UPU5 whole entry): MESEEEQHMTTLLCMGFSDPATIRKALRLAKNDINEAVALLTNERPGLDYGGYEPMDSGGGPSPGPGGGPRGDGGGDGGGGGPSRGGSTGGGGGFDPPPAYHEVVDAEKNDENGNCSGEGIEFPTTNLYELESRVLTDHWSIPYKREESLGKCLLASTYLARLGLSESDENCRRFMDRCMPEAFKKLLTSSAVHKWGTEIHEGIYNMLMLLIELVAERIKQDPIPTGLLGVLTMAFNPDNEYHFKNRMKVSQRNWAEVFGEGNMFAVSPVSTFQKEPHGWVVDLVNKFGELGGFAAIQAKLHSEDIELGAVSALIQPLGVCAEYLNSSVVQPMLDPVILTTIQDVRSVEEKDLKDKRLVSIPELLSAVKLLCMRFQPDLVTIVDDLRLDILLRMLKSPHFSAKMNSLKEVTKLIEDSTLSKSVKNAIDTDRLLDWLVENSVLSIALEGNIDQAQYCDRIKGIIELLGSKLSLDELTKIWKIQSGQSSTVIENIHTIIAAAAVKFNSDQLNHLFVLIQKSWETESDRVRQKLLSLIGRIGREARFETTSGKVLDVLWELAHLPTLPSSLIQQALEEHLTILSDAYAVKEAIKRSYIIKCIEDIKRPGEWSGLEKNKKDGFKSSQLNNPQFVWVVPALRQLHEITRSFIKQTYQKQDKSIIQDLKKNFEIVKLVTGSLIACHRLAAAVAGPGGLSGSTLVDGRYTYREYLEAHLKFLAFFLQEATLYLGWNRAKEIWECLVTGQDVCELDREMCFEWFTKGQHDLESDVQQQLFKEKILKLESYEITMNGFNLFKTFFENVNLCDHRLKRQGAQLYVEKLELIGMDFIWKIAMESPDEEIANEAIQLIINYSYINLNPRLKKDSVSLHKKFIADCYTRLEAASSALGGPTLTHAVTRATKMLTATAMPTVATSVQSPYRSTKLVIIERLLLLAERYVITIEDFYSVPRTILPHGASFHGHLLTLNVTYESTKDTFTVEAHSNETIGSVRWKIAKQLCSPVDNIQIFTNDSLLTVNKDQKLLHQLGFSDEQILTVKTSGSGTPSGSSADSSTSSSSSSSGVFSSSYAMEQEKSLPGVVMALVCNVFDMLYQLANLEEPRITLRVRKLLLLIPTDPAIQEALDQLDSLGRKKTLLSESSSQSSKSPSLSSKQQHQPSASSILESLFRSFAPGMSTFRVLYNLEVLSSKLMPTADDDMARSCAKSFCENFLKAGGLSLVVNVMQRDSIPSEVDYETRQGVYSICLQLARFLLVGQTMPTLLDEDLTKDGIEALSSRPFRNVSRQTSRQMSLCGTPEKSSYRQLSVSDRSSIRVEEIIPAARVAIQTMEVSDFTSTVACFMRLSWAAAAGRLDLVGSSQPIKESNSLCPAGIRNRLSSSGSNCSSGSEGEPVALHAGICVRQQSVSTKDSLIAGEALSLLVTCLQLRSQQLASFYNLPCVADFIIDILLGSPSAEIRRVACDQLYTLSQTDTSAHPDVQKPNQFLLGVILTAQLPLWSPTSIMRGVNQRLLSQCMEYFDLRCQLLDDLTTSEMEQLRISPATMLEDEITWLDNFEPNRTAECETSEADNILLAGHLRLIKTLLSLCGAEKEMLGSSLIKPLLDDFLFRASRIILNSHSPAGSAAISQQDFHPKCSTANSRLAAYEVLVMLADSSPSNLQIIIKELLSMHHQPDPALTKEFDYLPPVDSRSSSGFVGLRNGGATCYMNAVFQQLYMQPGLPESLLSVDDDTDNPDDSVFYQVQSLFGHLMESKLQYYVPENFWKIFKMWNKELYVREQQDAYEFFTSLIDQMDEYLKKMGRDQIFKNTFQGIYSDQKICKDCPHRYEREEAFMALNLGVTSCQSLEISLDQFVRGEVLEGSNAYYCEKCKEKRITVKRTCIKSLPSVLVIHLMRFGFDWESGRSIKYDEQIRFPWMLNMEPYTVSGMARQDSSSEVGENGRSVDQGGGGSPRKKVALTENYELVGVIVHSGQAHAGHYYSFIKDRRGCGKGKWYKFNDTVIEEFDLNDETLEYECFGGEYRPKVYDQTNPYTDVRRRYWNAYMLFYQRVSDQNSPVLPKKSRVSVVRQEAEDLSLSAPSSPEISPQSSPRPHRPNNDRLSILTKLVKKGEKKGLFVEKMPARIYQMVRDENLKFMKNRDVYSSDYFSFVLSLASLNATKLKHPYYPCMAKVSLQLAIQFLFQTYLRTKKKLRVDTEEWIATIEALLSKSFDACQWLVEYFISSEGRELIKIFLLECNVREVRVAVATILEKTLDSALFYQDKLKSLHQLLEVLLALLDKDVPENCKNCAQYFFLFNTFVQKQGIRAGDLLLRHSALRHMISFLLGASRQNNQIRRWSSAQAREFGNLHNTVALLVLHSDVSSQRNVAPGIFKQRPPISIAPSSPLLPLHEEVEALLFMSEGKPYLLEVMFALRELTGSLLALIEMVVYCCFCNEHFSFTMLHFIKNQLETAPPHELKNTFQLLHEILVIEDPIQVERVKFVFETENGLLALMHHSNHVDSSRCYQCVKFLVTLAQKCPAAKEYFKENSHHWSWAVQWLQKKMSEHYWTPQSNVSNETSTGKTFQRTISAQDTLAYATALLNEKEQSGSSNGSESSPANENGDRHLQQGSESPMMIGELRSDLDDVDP
Method in brief: as §1

USP25 = target: T3, USP25 (UniProt Q9UHP3)
T3 sequence (whole entry): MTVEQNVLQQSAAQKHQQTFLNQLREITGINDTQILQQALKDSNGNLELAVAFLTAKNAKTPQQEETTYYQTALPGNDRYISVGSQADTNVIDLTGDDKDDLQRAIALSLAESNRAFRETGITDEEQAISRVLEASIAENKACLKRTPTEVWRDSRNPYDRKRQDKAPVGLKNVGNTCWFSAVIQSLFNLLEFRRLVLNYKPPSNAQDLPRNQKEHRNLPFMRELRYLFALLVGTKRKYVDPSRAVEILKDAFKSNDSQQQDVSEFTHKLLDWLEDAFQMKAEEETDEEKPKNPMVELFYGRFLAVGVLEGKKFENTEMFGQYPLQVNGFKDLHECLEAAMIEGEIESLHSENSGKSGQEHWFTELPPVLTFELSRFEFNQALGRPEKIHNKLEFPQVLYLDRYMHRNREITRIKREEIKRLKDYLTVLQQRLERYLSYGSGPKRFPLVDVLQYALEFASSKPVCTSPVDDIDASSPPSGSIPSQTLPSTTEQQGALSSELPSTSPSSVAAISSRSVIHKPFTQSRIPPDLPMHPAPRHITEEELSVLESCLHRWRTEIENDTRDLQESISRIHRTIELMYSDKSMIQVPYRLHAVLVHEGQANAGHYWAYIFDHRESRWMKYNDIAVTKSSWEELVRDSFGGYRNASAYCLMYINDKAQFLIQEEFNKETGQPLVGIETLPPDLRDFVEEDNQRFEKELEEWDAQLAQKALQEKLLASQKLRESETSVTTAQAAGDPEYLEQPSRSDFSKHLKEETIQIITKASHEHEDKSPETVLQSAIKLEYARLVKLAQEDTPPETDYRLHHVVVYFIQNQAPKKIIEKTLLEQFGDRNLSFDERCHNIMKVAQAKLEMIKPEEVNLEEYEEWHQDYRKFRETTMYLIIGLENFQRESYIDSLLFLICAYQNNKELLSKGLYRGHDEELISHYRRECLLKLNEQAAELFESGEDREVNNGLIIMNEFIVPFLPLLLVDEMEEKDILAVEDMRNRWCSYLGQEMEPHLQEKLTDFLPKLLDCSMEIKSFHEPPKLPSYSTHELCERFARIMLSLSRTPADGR
Method in brief: as §1

USP28 = target: T4, USP28 (UniProt Q96RU2)
T4 sequence (whole entry): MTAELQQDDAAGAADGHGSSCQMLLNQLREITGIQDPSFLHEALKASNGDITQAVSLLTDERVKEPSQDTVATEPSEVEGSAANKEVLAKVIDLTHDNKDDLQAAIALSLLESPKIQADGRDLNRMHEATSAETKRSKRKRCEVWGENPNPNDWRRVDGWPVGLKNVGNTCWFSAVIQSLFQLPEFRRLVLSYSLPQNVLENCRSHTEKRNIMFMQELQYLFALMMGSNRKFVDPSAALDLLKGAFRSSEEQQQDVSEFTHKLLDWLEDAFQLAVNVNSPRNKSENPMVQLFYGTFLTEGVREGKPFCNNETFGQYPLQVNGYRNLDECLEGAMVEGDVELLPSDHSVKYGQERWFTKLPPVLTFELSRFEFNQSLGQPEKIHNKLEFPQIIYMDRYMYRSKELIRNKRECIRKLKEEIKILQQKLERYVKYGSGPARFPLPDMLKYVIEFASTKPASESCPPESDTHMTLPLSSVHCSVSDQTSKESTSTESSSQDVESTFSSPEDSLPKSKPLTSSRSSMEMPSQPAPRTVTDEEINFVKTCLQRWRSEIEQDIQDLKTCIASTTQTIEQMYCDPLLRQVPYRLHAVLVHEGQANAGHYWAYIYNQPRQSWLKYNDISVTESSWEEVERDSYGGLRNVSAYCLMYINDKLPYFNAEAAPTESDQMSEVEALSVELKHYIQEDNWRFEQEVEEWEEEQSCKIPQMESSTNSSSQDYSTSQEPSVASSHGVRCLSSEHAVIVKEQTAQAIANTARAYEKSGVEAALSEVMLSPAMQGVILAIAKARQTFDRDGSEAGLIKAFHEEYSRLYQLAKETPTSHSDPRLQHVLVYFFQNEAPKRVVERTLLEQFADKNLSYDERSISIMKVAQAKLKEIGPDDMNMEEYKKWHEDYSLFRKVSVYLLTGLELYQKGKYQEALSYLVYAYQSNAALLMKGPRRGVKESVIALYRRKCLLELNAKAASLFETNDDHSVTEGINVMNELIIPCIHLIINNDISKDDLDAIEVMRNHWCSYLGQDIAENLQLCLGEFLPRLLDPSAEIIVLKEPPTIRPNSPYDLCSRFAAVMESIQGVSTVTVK
Method in brief: as §1

Measured: log2 ratio of Biotin-Ahx-Ub-VS probe labelling

O=C(CCl)NCc1noc(C2CC2)n1
inactive: USP19 0.0297 | USP22 -0.122 | USP24 -0.225 | USP25 -0.329 | USP28 -0.393
